Test [1] concerns the target T1, Serine/threonine-protein kinase haspin (Homo sapiens) (UniProt Q8TF76).
T1 sequence (whole entry): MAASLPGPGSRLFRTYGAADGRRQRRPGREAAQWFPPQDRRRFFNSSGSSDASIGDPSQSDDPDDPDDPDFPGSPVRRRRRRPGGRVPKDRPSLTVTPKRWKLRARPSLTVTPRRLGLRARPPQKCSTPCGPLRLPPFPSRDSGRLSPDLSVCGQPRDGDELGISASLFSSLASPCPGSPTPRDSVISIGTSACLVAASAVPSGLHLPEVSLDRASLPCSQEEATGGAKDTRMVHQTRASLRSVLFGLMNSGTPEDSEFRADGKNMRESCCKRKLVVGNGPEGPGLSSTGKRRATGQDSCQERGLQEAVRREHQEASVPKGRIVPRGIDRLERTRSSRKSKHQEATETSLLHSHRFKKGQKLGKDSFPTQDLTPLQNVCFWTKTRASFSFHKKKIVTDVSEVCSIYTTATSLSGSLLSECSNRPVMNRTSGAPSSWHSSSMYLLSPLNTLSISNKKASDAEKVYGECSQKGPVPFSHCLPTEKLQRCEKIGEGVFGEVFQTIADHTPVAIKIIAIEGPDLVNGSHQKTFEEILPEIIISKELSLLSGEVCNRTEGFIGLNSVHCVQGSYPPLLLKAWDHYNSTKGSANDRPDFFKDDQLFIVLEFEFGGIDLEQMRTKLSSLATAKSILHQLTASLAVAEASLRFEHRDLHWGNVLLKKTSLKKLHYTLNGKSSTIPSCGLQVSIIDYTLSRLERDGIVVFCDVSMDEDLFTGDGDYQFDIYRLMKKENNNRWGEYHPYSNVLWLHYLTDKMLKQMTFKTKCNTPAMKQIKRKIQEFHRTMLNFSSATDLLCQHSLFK
To be noted: at 1 µM.

Test [2] addresses T1, Serine/threonine-protein kinase haspin (Homo sapiens). To be noted: at 10 µM.
In test [3] the target is Tyrosine-protein kinase HCK (Homo sapiens) (UniProt P08631). To be noted: at 1 µM.
Chain of Tyrosine-protein kinase HCK (Homo sapiens) (P08631 2-526 limits assumed): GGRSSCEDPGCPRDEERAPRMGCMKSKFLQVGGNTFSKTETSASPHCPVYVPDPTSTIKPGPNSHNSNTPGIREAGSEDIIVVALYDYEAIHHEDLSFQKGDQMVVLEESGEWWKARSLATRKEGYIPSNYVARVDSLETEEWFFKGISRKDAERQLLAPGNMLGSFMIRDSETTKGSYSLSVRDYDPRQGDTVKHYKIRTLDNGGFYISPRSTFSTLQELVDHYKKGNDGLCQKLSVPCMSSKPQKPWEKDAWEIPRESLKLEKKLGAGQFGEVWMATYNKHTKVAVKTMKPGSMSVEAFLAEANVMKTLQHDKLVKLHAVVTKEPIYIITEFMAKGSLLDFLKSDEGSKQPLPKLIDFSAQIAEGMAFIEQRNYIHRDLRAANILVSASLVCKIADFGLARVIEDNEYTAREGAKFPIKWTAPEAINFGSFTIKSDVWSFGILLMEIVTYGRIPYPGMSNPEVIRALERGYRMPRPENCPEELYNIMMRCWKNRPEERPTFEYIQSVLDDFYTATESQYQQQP
Test [4] shares this target. To be noted: at 10 µM.
The target is the same in test [5]. To be noted: at 1 µM. The source holds these as a separate data set.
Test [6] shares this target. Conditions: at 10 µM. The source holds these as a separate data set.
The target of test [7] is Homeodomain-interacting protein kinase 3 (Homo sapiens) (UniProt Q9H422). To be noted: at 10 µM.
Chain of Homeodomain-interacting protein kinase 3 (Homo sapiens) (Q9H422 whole entry, looked up): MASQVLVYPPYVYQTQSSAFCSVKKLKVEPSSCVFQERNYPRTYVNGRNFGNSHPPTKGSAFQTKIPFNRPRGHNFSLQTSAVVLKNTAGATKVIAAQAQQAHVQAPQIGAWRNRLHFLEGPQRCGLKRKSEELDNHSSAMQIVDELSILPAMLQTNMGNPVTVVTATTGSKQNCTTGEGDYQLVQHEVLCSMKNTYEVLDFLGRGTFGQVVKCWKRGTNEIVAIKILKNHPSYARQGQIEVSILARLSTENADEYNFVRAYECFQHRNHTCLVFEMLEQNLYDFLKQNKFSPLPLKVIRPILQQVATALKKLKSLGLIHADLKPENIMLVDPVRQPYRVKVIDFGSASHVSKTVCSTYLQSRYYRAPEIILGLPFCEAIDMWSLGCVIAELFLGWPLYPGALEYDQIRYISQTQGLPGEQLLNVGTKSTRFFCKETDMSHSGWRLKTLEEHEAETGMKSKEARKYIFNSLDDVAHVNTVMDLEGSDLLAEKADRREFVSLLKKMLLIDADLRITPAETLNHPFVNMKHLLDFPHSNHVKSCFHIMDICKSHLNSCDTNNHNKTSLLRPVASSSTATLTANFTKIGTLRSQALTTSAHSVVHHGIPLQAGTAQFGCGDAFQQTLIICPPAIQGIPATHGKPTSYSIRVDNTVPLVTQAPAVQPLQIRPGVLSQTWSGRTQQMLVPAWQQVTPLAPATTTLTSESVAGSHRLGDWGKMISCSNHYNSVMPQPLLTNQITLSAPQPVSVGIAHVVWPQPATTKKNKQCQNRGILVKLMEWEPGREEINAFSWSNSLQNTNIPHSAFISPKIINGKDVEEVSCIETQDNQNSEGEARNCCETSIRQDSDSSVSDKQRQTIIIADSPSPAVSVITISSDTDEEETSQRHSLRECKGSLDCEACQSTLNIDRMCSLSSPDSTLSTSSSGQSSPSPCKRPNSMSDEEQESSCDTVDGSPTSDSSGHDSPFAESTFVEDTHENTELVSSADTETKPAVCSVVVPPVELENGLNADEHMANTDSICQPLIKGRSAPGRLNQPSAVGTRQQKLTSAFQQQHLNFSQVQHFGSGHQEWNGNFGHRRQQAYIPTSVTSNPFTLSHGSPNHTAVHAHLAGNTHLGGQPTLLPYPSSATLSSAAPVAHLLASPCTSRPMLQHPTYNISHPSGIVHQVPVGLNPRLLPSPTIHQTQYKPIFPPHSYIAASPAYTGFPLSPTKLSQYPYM
Test [8] addresses Insulin-like growth factor 1 receptor (Homo sapiens) (UniProt P08069). Conditions: at 1 µM.
Test [9] shares this target. Conditions: at 10 µM.
Test [10] deals with T2, Protein kinase C zeta type (Homo sapiens) (UniProt Q05513).
T2 sequence (whole entry): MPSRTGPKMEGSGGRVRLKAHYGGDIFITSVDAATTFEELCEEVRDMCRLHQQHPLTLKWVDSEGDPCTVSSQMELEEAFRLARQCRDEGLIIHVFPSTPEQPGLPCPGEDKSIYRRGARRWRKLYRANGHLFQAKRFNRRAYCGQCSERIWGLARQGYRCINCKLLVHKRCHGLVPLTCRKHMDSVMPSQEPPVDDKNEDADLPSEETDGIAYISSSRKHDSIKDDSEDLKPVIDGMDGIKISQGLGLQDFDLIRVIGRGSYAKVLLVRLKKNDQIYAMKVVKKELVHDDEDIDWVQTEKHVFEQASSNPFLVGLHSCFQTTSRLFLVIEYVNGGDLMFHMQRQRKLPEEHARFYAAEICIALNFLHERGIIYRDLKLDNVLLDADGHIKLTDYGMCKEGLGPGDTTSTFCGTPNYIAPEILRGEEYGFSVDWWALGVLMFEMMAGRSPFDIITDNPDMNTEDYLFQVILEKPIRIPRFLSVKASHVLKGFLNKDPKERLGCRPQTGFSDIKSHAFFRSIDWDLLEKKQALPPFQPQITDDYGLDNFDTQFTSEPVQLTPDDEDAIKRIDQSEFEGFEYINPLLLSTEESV
Conditions: at 10 µM.

Chain of Insulin-like growth factor 1 receptor (Homo sapiens) (P08069 31-736 limits assumed): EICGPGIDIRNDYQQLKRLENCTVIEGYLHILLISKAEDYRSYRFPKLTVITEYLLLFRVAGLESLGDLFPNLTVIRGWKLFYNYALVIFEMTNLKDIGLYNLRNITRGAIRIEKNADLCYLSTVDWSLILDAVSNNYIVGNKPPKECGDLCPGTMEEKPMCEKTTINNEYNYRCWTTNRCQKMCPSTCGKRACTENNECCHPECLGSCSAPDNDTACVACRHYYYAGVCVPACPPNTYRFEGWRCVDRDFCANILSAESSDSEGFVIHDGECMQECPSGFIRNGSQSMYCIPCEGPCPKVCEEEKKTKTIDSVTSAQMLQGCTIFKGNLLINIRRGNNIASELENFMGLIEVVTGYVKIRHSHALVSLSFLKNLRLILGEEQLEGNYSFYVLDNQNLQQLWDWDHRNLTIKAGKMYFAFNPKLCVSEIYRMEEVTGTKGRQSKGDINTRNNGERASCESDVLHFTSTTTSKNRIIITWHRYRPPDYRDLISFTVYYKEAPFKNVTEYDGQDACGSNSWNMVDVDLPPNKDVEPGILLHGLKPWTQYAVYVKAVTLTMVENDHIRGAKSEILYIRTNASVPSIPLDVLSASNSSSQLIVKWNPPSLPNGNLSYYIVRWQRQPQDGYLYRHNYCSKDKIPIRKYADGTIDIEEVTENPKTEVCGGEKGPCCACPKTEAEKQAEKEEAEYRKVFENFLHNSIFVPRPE
Chain of Insulin-like growth factor 1 receptor (Homo sapiens) (P08069 741-1367 limits assumed): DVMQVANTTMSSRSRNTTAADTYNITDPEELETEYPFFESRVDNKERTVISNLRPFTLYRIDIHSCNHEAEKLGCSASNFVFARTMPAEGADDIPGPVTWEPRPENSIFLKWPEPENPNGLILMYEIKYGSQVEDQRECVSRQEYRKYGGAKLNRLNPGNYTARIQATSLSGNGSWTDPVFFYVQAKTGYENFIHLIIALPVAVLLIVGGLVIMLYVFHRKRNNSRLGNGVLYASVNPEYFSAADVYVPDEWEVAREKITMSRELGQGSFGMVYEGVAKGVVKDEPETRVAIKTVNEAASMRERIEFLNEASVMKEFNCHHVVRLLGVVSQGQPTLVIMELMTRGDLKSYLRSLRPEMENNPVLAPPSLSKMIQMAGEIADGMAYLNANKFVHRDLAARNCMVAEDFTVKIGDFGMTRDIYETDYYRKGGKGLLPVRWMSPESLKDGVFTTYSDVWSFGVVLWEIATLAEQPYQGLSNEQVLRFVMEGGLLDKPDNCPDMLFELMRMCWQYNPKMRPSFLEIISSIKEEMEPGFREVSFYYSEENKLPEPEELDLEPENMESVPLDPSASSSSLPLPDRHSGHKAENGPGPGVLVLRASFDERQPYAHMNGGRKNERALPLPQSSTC

Turning to `Cc1cc(C)c(/C=C2\C(=O)Nc3ccccc32)[nH]1`, the residual activity in test [1] amounted to 100%; in [2], 77%; in [3] it was 60%; in test [4] it was 25%; in [5], 63%; in test [6] it was 40%.

As to `CCCCc1c(-c2ccc(OC)cc2)[nH]c2nccnc12`, the residual activity in test [7] stood at 110%; in [1], 77%; in [2] it was 27%; in test [3] it was 60%; in test [4], 24%; in test [5], 75%. For the same molecule, the residual activity in [6] is 81%; in [8] it was 109%; in [9] it was 136%; in test [10], 103%.

As for `CN(C)S(=O)(=O)c1ccc2c(c1)/C(=C/c1cc3c([nH]1)CCCC3)C(=O)N2`, the residual activity was 86% in test [7]; 127% in test [1]; 10% in [3]; 10% in test [4]; 73% in test [5]; 74% in test [6]. Further, the residual activity in test [9] was found to be 134%.

With `O=C(NC(NC(=S)Nc1ccc(F)c([N+](=O)[O-])c1)C(Cl)(Cl)Cl)C(c1ccccc1)c1ccccc1` (stereo not given), the residual activity in test [7] is 103%; in [1], 83%; in [2], 47%; in test [3] it was 80%; in test [4], 38%; in test [8], 76%. Moreover, the values for the residual activity in test [9] and in [10] were 42% and 94%, respectively.

As to `CC(C)[C@H](CO)Nc1nc(Nc2cc(N)cc(Cl)c2)c2ncn(C(C)C)c2n1`, the residual activity is 73% in test [7]; 57% in test [1]; 20% in [2]; 27% in [3]; 5% in test [4]; 50% in test [5]. In addition, the residual activity in test [6] turned out to be 9%; in [8], 118%; in [9] it was 92%.

For the molecule `O=C1C(Cl)=C(N2C(=O)CCC2=O)C(=O)c2ccccc21`, the residual activity was 86% in [7]; 96% in test [1]; 71% in test [3]; 63% in test [4]; 91% in test [5]; 93% in [8]. The residual activity in test [9] amounted to 130%.

For the molecule `CC(C)N(CCC(=O)c1ccc2ccccc2c1)Cc1ccccc1`, the residual activity in test [7] came out at 100%; in [1] it was 81%; in [2], 66%; in test [3] it was 79%; in test [4] it was 64%.

`N#C/C(=C1/Nc2ccccc2S1)c1ccnc(NCCc2cccnc2)n1`: the residual activity in test [7] is 21%; in test [1], 36%; in test [2], -2%; in test [3], 60%; in [4], 26%; in [5] it was 88%. For the same molecule, the residual activity came to 68% in test [6], 143% in test [8] and 72% in [9].

On to `CCN(CC)CCNC(=O)c1c(C)[nH]c(/C=C2\C(=O)Nc3ccc(Cl)cc32)c1C`, for which the residual activity was -5% in test [7]; 43% in [1]; 12% in test [2]; 13% in [3]; 3% in test [4]; 9% in test [5]. Moreover, the figures for the residual activity in test [6], in test [8] and in test [9] were 0%, 135% and 13%, respectively.

Regarding `CC(C)(C)c1nc2c3ccc(F)cc3c3c(=O)[nH]ccc3c2[nH]1`, the residual activity in test [7] was 45%; in test [1], 74%; in [2], 34%; in [3], 49%; in test [4], 31%; in [5] it was 68%. Also, the residual activity in test [6] turned out to be 60%; in test [8], 119%.

In the case of `CCCCc1c(-c2ccc(O)cc2)[nH]c2nccnc12`, the residual activity in test [1] came out at 34%; in [2] it was 12%; in [3] it was 64%; in test [4] it was 23%; in test [5], 63%; in [6], 64%. Also, in test [8], the residual activity is 131%.

For `Nc1nc(Nc2ccc(S(N)(=O)=O)cc2)nn1C(=O)c1c(F)cccc1F`, the residual activity came out at 71% in test [3]; 25% in [4]; 75% in test [5]; 21% in test [6]; 105% in [9].

In the case of `O=C1NC(=O)C(c2cn(CCCO)c3ncccc23)=C1c1cnccn1`, the residual activity in test [1] came to 69%; in test [2], 55%; in test [3], 66%; in [4] it was 48%; in test [5], 95%; in test [6], 96%. The residual activity in test [8] is 138%; in test [9] it was 124%.

`COc1cc2c(cc1OC)-c1n[nH]c(Nc3cccc(F)c3)c1C2`: the residual activity in test [3] was 22%; in test [4], 6%; in [5], 19%; in test [6], 2%; in test [8], 105%; in [9] it was 115%. Also, the residual activity in test [10] was 109%.

Take `O=C(Nc1ccc(Cl)cc1)c1ccccc1NCc1ccncc1`: the residual activity turned out to be 80% in [3], 38% in test [4] and 125% in [8].

Consider `Cn1c2ccccc2c2c3c(c4c5ccccc5n(CCC#N)c4c21)CNC3=O`, for which the residual activity in [1] was found to be 11%; in test [2] it was 8%; in [3], 31%; in [4], 9%; in [5], 69%; in test [6], 58%. Further, the residual activity in test [8] stood at 145%; in test [9], 104%; in [10], 108%.

For the molecule `O=C1Nc2ccccc2/C1=C\c1c(Cl)[nH]c2ccccc12`, the residual activity in test [1] is 85%; in [2], 61%; in [3] it was 79%; in test [4], 27%; in [6], 87%.

Consider `O=S(=O)(NCCNC/C=C/c1ccc(Br)cc1)c1cccc2cnccc12`, for which the residual activity is 7% in [1], 0% in test [2], 72% in [4] and 78% in test [10].

For the molecule `O=C1NC(=O)C(c2cn(CCCn3ccnc3)c3ccccc23)=C1Nc1ccccc1`, the residual activity came out at 52% in test [2]; 80% in [3]; 65% in [4]; 140% in test [8]; 50% in [10].

For `O=C1NC(=O)C(c2c[nH]c3ccccc23)=C1c1c[nH]c2ccccc12`, the residual activity in test [2] is 69%; in [4] it was 38%; in [8], 128%; in test [10], 25%.

Consider `CN([C@@H](Cc1ccc(OS(=O)(=O)c2cccc3cnccc23)cc1)C(=O)N1CCN(c2ccccc2)CC1)S(=O)(=O)c1cccc2cnccc12`, for which the residual activity in [2] is 57%; in test [3], 86%; in test [4] it was 61%; in [9], 182%.

On to `Fc1ccc(-c2nc3n(c2-c2ccncc2)CCS3)cc1`, for which the residual activity in [2] was determined as 96%; in test [3], 95%; in test [4], 94%.

In the case of `COc1ccc(CNC(=O)Nc2ncc([N+](=O)[O-])s2)cc1`, the residual activity in test [3] was determined as 13%; in test [4], 12%; in [5], 52%; in test [6], 54%; in [9], 123%; in test [10], 105%.

On to `CCOc1nc(NC(=O)Cc2cc(OC)ccc2OC)cc(N)c1C#N`, for which the residual activity in test [3] is 78%; in test [4], 71%; in [9], 130%.

For `O=c1cc(N2CCOCC2)oc2c(-c3ccccc3)cccc12`, the residual activity turned out to be 54% in test [2], 66% in [3], 58% in test [4] and 133% in [8].

In the case of `NC(=O)c1ccc(-c2nc(-c3ccc4c(c3)OCCO4)c(-c3ccccn3)[nH]2)cc1`, the residual activity amounted to 95% in test [1]; 82% in [2]; 68% in test [3]; 66% in test [4]; 137% in [9].

Consider `O=C1Cc2c([nH]c3ccc(Br)cc23)-c2ccccc2N1`, for which the residual activity in [1] was 60%; in test [2], 44%; in test [4], 28%; in test [9], 141%; in test [10], 92%.

For the molecule `COc1cc2nccc(Oc3ccc(NC(=O)Nc4cc(C)on4)c(Cl)c3)c2cc1OC`, the residual activity is 7% in [3]; 2% in [4]; 5% in test [5]; 6% in [6]; 135% in test [8].

As to `Nc1nccc(-c2c(-c3ccc(F)cc3)ncn2C2CCNCC2)n1`, the residual activity in test [1] stood at 54%; in [2] it was 36%; in test [4] it was 53%; in [6], 43%; in test [9] it was 120%.

The values above are taken from ChEMBL document CHEMBL2218924, “A broad activity screen in support of a chemogenomic map for kinase signalling research and drug discovery” (Biochem J, 2013).
